TIM10 inh: growth inhibitors of TIM10 yeast strain; S. cerevisiae TIM10 strain growth, BacTiter-Glo luminescence, 24 h; inhibition, % at 10 µM; 330,000 tested, 1.4% active; AID 463195;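 active = inhibition of 40% or more at the single tested concentration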;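 note: wild-type TIM10 isogenic control strain grown at permissive 25 °C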
NALP1 yeast inh: NALP1 inhibition; S. cerevisiae NALP1/ASC/caspase-1 growth, X-gal OD620, 72 h; inhibition, % at 10 µM; 280,000 tested, 0.61% active; AID 2071; in the data active = inhibition mostly above about 24%, no sharp cut-off; inactive = mostly below about 32%
NLRP3 yeast inh: NALP3 inhibition in yeast. Yeast reconstituted NLRP3/ASC/caspase-1, beta-gal luminescence, 24 h. inhibition, % at 10 µM. 330,000 tested, 0.39% active. AID 2825;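 active = inhibition of 50% or more; inactive = inhibition below 50%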;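 note: plate controls were induced DMSO wells for no effect and uninduced yeast grown without galactose for full effect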
tim10-1 inh: inhibits growth of tim10-1 mutant yeast. AID 463190. S. cerevisiae tim10-1 ts strain growth, BacTiter-Glo, 24 h. 330,000 tested, 2.2% active. inhibition, % at 20 µM;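 active = inhibition of at least 40%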;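 note: mutant grown at 25 °C; 0% = DMSO wells with yeast and 100% = wells holding no yeast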
tim23-1 inh: tim23-1 yeast growth inhibition. 330,000 tested, 1.3% active. S. cerevisiae tim23-1 growth, BacTiter-Glo luminescence, 24 h. inhibition, % at 20 µM;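 active = growth inhibition of the mutant yeast at or above 50%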;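 note: temperature-sensitive mutant grown at 25 °C; plate controls were DMSO-treated mutant yeast for no effect and medium wells lacking yeast for full effect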
tim10-1 conf: tim10-1 yeast growth inhibition, confirmed. shares compounds with tim10-1 inh. S. cerevisiae tim10-1 ts strain growth, BacTiter-Glo, 24 h. inhibition, % at 20 µM. 7,400 tested, 56% active. AID 463213;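 active = inhibition of yeast growth at or above a set limit in either of two repeat tests at 20 µM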;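 note: tim10-1 mutant grown at permissive 25 °C to find synthetic lethal compounds; 0% = DMSO yeast wells and 100% = medium wells without yeast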
Active calls of the source: *; . = no result shown. Shown are actives, neighbours in structure and some others; about 4% of the full set was active somewhere.

SMILES	TIM10 inh	NALP1 yeast inh	NLRP3 yeast inh	tim10-1 inh	tim23-1 inh	tim10-1 conf
Cc1ccc(S(=O)(=O)N2CCCNCC2)cc1	-14	5	13	1	15	.
CN(C)S(=O)(=O)c1cccc(NC(=O)CCCC2CCCCC2)c1	17	8	-5	41*	27	25
CCn1c(C)nc([N+](=O)[O-])c1Sc1ccc(F)cc1	26	24	-4	26	15	.
OCCN1CCN(CCCN2c3ccccc3Sc3ccc(C(F)(F)F)cc32)CC1	20	31	35	42*	6	30*
O=C(O)CCn1c(-c2ccccn2)nc2ccccc21	-1	-4	3	-15	-10	.
CCOc1cc(S(=O)(=O)Nc2ccc(CC)cc2)ccc1Cl	33	-2	21	59*	46	25
O=C(OC1CCCCC1=O)c1cccc(S(=O)(=O)N2CCCCC2)c1 (stereo not given)	23	.	16	43*	47	22
Cc1nn(-c2ccccc2)c(N2CCCC2)c1/C=N/NC(=S)Nc1cc(C(F)(F)F)ccc1Cl	-3	21	0	31	14	.
COc1ccc(-c2cc(C(F)(F)F)nc(S(=O)(=O)CCC(=O)N3CCOCC3)n2)cc1	32	-10	16	48*	17	30
CSc1ccc(S(=O)(=O)NCc2ccccc2C)cc1	17	-8	1	47*	41	25
O=C(c1ccc(Cl)cc1)N1CCOc2ccccc21	.	5	.	.	.	.
O=C(Nc1nc2c(Cl)cccc2s1)C1CC1	-18	13	0	56*	46	-10
Cc1ccc(C)c(N2CCN(C(=O)c3ccc(CS(=O)Cc4ccc(Cl)cc4)o3)CC2)c1 (stereo not given)	4	31	5	46*	16	-3
Cc1nc(NCc2ccccn2)c2c3c(sc2n1)CCCC3	16	-1	17	41*	39	41*
Cc1ccc(S(=O)(=O)NNC(=O)c2ccccc2-n2cccc2)cc1	22	11	-16	34	27	.
COc1ccc(C(=O)O/N=C(\N)c2ccc(Br)cc2)cc1	39	22	35	43*	31	53*
COc1ccccc1N1CCN(C(=O)c2cc3sccc3n2C)CC1	33	-15	1	43*	40	46*
CC1(c2nnc(-c3ccncc3)o2)CC(c2c(Cl)cccc2Cl)=NO1 (stereo not given)	-34	12	14	-18	1	.
COc1ccc(NC(=O)c2cccc3ccccc23)cc1	2	6	26	-6	2	.
COc1ccc(CC(=O)N(C)CC(=O)Nc2ccc(F)cc2)cc1S(=O)(=O)N1CCOCC1	0	.	17	10	13	.
CCCN(CC(=O)Nc1ccccc1OC)C(=O)c1ccc2[nH]c3c(c2c1)CC(C)CC3 (stereo not given)	23	.	-12	41*	43	30
CCOc1ccccc1CNc1ccc(O)cc1	.	-8	.	.	.	.
CC(=O)N1N=C(c2cccc([N+](=O)[O-])c2)OC1c1ccc(Cl)cc1Cl (stereo not given)	23	6	30	40*	35	14
COc1ccc2oc(C(=O)OCC(=O)N(C)c3c(N)n(Cc4ccccc4)c(=O)[nH]c3=O)c(C)c2c1	11	.	10	6	7	.
O=C(CCNc1cc(Cl)cc(Cl)c1)c1cccs1	35	14	12	46*	42	19
SMILES	TIM10 inh	NALP1 yeast inh	NLRP3 yeast inh	tim10-1 inh	tim23-1 inh	tim10-1 conf
COc1ccc(OC)c(-c2cc(C(=O)Nc3c(C)nn(Cc4ccc(Cl)cc4)c3C)no2)c1	34	10	22	43*	34	32*
Cc1ccc(-n2c(O)c(C=Nc3ccc4c(c3)OCO4)c3ccccc3c2=O)cc1C	-6	23	-3	6	-40	.
N/C(=N\OC(=O)c1ccccc1Cl)c1cccc([N+](=O)[O-])c1	28	8	34	50*	23	66*
COc1ccc(C(=O)Nc2ccc3c(c2)nc(CCNC(C)=O)n3C)cc1	1	-3	11	-2	-5	.
Cc1ccc(C(=O)CSC2=C(C#N)C(c3ccco3)C3=C(CC(C)(C)CC3=O)N2)cc1 (stereo not given)	16	11	17	30	24	.
CCCCCCSc1ccc([C@H]2N[C@@](C)(C(=O)OC)[C@H]3C(=O)N(C)C(=O)[C@@H]23)cc1	29	.	18	44*	38	35*
CC1(C)CC(=O)/C(=C(\O)c2ccccc2)C(=NCCc2ccccc2)C1	13	11	-4	45*	35	28
C=CCNc1cc(N2CCCC2)ccc1[N+](=O)[O-]	-17	1	50	5	-4	.
COc1ccc(CC(=O)OCC(=O)Nc2ccc(Cl)cc2C)cc1	-2	.	5	9	17	.
COc1ccccc1C(=O)Nc1cc(C)on1	-3	13	25	2	10	.
CCCCOc1ccc(Cc2cnc(N)nc2N)cc1	-1	.	19	-21	18	.
Cc1ccc(C(=O)Nc2nc(-c3cccnc3)cs2)o1	4	-1	7	-11	-4	.
Cc1ccccc1NS(=O)(=O)c1ccc(C(=O)N(C)CC(=O)Nc2ccccc2Br)cc1	-2	.	11	4	8	.
Nc1nc(Nc2cccc(C(F)(F)F)c2)nc(C(F)(F)F)n1	39	20	17	44*	42	35*
COc1ccccc1CNC(=O)COC(=O)CCC(=O)c1cccs1	17	12	-9	27	-1	.
Cc1ccc(C(=O)O/N=C(\N)c2ccccn2)c(C)c1	39	3	36	54*	47	63*
CC1Cc2ccccc2N1C(=S)NC(=O)c1ccco1 (stereo not given)	34	-1	-5	40*	13	36*
OCCN1CCN(CC/C=C2/c3ccccc3CSc3ccccc32)CC1	23	.	6	25	4	.
O=C1OCCC1Sc1nc2ccccc2c(=O)n1-c1ccc(F)cc1 (stereo not given)	3	-11	-4	19	7	.
CCOc1ccccc1OCCCC(=O)N1CCN(S(=O)(=O)c2ccc(C)cc2)CC1	11	-31	11	41*	23	16
CSc1cc(C)c(OCC(=O)Nc2c(C)nn(C)c2C)c(C)c1	-2	14	12	-1	3	.
CC(=O)Oc1ccc(/C=C2/Oc3ccccc3C2=O)cc1	26	21	5	44*	40	8
S=c1[nH]nc(-c2ccco2)n1/N=C/C=C/c1ccccc1	37	-4	1	41*	36	30*

Bioassay records deposited in PubChem by Sanford-Burnham Center for Chemical Genomics.
